Source: the supplement of paper PMC11732987, “Enantioselective OTUD7B fragment discovery through chemoproteomics screening and high-throughput optimisation” (Communications Chemistry, 2025)

Key:
Experiment in all cases: log2 ratio of Biotin-Ahx-Ub-VS probe labelling (fragment/DMSO); higher = less target engagement (more negative = stronger competition), active = hit call of the paper (q ≤ 0.05, log2 ratio ≤ -1)
Conditions in all cases: compound concentration: 200 uM; treatment time: 3 h
ALG13 = biological target: T1, ALG13 (UniProt Q9NP73)
T1 sequence (whole entry): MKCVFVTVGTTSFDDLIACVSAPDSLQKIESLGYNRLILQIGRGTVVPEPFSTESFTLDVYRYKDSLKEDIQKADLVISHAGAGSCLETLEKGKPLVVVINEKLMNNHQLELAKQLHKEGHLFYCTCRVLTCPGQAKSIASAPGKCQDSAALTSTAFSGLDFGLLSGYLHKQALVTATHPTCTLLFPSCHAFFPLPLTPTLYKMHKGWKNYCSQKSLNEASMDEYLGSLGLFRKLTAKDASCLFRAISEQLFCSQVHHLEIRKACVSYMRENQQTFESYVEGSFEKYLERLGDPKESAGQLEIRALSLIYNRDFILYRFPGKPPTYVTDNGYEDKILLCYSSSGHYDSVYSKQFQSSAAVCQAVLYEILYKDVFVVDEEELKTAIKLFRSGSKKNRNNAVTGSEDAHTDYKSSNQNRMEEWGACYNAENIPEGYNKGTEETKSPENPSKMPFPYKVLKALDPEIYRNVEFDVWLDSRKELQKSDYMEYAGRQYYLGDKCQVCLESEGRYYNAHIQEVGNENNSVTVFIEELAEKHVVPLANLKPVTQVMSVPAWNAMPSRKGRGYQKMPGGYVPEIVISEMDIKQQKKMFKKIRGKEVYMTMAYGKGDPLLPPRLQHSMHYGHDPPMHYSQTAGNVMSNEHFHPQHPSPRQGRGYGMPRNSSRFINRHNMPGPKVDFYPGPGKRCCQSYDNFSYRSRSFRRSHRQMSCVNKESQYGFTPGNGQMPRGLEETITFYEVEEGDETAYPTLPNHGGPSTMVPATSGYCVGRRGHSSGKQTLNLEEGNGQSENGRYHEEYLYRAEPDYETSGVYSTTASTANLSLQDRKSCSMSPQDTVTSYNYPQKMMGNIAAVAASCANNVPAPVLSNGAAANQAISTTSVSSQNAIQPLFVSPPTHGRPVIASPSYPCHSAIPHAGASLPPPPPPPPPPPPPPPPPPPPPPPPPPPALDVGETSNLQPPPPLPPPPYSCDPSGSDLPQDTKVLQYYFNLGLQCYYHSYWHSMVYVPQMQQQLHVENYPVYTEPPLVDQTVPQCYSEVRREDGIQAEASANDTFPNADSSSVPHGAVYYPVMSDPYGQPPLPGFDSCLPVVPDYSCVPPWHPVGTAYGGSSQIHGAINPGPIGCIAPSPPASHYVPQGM
How it was run: (§1)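 Average log2 ratios of fragment over vehicle were obtained by unpaired t-test from global-median-normalised Spectronaut label-free quantities. Proteins with ≥2 unique peptides were included. HEK293T lysate (495 µg per sample) was treated in triplicate with fragment at 200 µM or vehicle for 3 h, then with Biotin-Ahx-Ub-VS at 0.5 µM final for 1 h, and labelled DUBs were NeutrAvidin-enriched and run by diaPASEF LC-MS/MS.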

ATXN3 = ATXN3 (UniProt P54252)
How it was run: as §1

BAP1 = biological target: T2, BAP1 (UniProt Q92560)
T2 sequence (whole entry): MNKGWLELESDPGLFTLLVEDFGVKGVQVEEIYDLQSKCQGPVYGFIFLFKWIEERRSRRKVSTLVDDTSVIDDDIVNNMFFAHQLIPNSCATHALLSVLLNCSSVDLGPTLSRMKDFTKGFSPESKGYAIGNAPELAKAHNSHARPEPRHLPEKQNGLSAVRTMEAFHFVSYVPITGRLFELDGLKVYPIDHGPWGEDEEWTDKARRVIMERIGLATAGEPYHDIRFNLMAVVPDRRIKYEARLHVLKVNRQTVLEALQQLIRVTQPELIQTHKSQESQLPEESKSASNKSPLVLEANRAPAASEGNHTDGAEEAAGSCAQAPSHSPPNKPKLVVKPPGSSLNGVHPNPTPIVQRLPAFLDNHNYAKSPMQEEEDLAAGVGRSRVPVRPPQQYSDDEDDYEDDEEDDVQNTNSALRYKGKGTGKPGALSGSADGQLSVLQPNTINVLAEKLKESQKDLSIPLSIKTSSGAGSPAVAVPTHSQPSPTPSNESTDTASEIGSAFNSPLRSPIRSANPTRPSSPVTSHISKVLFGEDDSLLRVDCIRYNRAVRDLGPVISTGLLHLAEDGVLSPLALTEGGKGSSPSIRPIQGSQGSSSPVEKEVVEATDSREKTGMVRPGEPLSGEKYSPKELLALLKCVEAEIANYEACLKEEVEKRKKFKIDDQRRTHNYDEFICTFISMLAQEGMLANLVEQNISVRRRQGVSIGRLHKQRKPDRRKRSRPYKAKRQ
How it was run: as §1

EIF3F = EIF3F (UniProt O00303)
How it was run: as §1

EIF3H = EIF3H (UniProt O15372)
How it was run: as §1

FAM105A = biological target: T3, FAM105A (UniProt Q9NUU6)
T3 sequence (whole entry): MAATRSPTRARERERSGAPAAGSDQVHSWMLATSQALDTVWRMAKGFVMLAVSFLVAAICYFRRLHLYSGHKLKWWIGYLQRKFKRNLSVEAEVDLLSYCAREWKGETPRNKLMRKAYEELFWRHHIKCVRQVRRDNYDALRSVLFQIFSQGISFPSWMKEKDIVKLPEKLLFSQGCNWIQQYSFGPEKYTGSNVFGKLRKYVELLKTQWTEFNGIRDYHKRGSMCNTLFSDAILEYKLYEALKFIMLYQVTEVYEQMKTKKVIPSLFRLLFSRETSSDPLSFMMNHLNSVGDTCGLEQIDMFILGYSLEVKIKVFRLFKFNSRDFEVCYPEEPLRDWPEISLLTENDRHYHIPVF
How it was run: as §1

OTUB1 = OTUB1 (UniProt Q96FW1)
How it was run: as §1

OTUD4 = biological target: T4, OTUD4 (UniProt Q01804)
T4 sequence (whole entry): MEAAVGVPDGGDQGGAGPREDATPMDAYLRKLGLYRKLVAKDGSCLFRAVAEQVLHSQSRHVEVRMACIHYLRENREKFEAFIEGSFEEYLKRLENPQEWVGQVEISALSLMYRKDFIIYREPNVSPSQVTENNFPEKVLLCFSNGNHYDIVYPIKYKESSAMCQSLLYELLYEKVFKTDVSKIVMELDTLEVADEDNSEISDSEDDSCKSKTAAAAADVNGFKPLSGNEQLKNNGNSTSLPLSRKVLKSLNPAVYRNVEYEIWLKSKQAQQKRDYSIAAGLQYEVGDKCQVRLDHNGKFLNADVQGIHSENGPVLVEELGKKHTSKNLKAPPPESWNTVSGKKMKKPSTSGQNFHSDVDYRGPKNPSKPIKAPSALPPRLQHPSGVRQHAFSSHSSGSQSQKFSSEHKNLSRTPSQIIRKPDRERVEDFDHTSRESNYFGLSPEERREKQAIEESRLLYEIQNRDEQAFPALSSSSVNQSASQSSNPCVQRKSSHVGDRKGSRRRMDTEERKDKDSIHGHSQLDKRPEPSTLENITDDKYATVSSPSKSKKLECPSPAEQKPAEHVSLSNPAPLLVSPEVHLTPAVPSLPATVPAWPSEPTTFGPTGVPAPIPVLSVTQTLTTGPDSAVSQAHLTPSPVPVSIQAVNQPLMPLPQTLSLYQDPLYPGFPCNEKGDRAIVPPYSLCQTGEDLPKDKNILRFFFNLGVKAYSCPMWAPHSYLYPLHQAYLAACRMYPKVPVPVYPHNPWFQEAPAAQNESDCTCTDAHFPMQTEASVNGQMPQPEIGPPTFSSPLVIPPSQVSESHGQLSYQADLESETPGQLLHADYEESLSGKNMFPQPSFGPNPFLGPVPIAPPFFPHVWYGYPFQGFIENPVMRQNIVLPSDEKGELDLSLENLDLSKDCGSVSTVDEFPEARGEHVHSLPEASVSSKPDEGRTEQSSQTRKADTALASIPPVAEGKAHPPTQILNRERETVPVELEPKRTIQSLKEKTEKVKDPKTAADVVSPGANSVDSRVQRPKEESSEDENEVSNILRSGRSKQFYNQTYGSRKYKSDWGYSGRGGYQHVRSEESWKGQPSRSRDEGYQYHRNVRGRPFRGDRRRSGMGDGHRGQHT
How it was run: as §1

OTUD5 = biological target: T5, OTUD5 (UniProt Q96G74)
T5 sequence (whole entry): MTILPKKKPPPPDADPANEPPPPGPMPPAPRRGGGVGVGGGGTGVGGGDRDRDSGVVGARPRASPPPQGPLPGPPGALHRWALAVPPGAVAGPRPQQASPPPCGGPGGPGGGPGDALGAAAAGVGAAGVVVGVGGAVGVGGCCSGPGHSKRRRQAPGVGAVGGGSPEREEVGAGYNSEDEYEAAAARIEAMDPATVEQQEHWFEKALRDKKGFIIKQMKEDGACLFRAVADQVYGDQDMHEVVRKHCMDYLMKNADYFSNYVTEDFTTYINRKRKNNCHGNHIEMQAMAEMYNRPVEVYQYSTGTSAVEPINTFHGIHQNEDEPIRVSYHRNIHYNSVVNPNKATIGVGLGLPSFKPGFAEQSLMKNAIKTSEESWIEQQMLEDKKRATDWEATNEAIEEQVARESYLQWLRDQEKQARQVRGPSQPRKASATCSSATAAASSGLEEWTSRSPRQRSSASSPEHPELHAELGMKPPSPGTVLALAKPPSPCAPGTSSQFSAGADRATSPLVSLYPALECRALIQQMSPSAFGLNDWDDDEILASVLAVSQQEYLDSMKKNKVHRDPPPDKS
How it was run: as §1

Measured: log2 ratio of Biotin-Ahx-Ub-VS probe labelling

EIF3H, sequence (O15372 whole entry): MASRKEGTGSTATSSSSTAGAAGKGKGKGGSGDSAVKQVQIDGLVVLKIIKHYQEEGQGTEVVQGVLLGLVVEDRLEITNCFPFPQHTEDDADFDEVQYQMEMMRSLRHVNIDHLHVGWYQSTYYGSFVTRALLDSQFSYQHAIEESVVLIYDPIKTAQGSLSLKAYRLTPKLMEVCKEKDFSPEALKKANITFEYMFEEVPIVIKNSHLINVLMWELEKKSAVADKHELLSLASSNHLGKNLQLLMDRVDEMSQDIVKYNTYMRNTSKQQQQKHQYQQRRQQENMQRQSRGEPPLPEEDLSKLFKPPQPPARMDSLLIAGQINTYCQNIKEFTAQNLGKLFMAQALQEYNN
ATXN3, sequence (P54252 whole entry): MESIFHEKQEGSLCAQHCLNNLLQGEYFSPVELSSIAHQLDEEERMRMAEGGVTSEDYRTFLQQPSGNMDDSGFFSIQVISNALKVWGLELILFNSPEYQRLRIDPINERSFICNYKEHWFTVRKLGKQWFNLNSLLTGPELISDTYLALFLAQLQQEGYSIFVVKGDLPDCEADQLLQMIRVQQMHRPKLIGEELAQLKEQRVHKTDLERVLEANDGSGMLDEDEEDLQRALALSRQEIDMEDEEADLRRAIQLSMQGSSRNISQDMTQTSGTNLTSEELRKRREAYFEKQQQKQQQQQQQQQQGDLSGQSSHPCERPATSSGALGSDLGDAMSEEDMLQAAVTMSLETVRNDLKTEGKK
OTUB1, sequence (Q96FW1 whole entry): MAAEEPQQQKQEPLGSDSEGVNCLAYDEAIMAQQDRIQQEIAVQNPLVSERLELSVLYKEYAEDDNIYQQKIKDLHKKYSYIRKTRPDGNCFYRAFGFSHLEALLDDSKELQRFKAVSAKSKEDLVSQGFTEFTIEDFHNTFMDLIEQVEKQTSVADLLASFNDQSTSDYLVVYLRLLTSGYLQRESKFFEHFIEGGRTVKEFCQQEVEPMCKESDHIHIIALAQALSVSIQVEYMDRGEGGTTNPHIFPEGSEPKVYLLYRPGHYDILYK
EIF3F, sequence (O00303 whole entry): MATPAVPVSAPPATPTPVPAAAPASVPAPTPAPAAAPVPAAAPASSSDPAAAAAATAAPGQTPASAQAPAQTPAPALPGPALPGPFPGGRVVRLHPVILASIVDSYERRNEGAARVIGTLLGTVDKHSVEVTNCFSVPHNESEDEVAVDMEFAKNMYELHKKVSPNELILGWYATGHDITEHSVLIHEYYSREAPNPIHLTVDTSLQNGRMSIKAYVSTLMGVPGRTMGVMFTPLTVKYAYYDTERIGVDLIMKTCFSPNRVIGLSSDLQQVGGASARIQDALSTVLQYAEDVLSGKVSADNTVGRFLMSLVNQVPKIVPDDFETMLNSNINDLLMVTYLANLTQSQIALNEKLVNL

Cl.O=C(CCl)NCc1cc2c(nc1O)CCCC2
inactive: ALG13 -0.00624 | ATXN3 -0.358 | EIF3F 0.116 | EIF3H 0.0749 | FAM105A 0.13 | OTUB1 -0.044 | OTUD4 -0.437 | OTUD5 -0.468
active: BAP1 -1.87
